Our source for the Potency values is PubChem BioAssay (NCATS).

Records with an inconclusive call do not appear. The source made the active and inactive calls. Unless noted, calls come from the whole dose curve; as a rule, active = well fitted curve in the direction sought with a large enough effect; inconclusive = small, poorly fitted or top-dose-only effect, or another doubt; inactive = no such curve, though single readings can be large; an effect the other way counts as inactive or inconclusive.

In experiment [1] the target is Luciferin 4-monooxygenase (Photinus pyralis) (UniProt P08659). As to the kind of experiment: Biochemical firefly luciferase enzyme assay for NPC (AID 624030).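 Note: purified P. pyralis luciferase at 10 nM with luciferin and ATP substrate; nearly all actives have a fitted effect of over 70% in size.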 An outline of the steps:
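Counter-screen for direct inhibition of the luciferase enzyme by approved-drug library compounds, run at 10 nM enzyme in 50 mM Tris acetate (final). Luminescence was read within 5 min of enzyme-buffer addition and normalized to PTC124 versus DMSO (0%).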

Experiment [2] in a line: S16 Schwann cell viability assay (CellTiter-Glo assay) (AID 624031). Note: nearly all actives have a fitted effect of over 70% in size. Note: potency is the fitted concentration of half-maximal effect. Put shortly: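 Native S16 rat Schwann cells in DMEM/10% FBS without phenol red were incubated overnight, then exposed to compounds for 24 h at 37 °C/5% CO2. Viability was read as ATP luminescence (CellTiter-Glo), normalized to no-cell wells and DMSO (0%).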
For the next experiment, the system named is 7G8. As to the kind of experiment: qHTS profiling for inhibitors of Plasmodium falciparum proliferation (AID 504749). Note: nearly all actives have a fitted effect of over 60% in size. Note: potency is the fitted concentration of half-maximal effect. As to conditions: P. falciparum in erythrocytes, SYBR Green DNA, 72 h; series mostly up to 28.7 µM. An outline of the steps: (§1)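 Quantitative HTS: compounds pinned into medium, infected erythrocytes added (0.3% parasitemia, 2.5% hematocrit), 72 h culture at 37 C under 5% CO2. Saponin/Triton lysis with SYBR Green I, overnight RT, then fluorescence read.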

The subject of another experiment is ATS95. The description is as above. As to conditions: P. falciparum in erythrocytes, SYBR Green DNA, 72 h; series mostly up to 28.7 µM. Put shortly: as §1
A further experiment deals with CP215. The experiment is described as above. The following applies: P. falciparum in erythrocytes, SYBR Green DNA, 72 h; series mostly up to 28.7 µM. An outline of the steps: as §1
The subject of another experiment is CP247. The experiment is described as above. The following applies: P. falciparum in erythrocytes, SYBR Green DNA, 72 h; series mostly up to 28.7 µM. Put shortly:
as §1

The subject of a further experiment is CP266. Described as above. The following applies: P. falciparum in erythrocytes, SYBR Green DNA, 72 h; series mostly up to 28.7 µM. Put shortly:
as §1

Another experiment has as its system CP291. The description is as above. As to conditions: P. falciparum in erythrocytes, SYBR Green DNA, 72 h; series mostly up to 28.7 µM. An outline of the steps: as §1
The next experiment relates to CP297. The description is as above. The following applies: P. falciparum in erythrocytes, SYBR Green DNA, 72 h; series mostly up to 28.7 µM. An outline of the steps: as §1
For the next experiment, the system named is CP335. The description is as above. The following applies: P. falciparum in erythrocytes, SYBR Green DNA, 72 h; series mostly up to 28.7 µM. An outline of the steps: as §1
For the next experiment, the system named is DIV17. Described as above. The following applies: P. falciparum in erythrocytes, SYBR Green DNA, 72 h; series mostly up to 28.7 µM. An outline of the steps: as §1
The next experiment relates to GB4. The experiment is described as above. The following applies: P. falciparum in erythrocytes, SYBR Green DNA, 72 h; series mostly up to 28.7 µM. An outline of the steps: as §1
The test system of another experiment is P93_24. The description is as above. As to conditions: P. falciparum in erythrocytes, SYBR Green DNA, 72 h; series mostly up to 28.7 µM. An outline of the steps: as §1
A further experiment has as its system PC15. The experiment is described as above. The following applies: P. falciparum in erythrocytes, SYBR Green DNA, 72 h; series mostly up to 28.7 µM. Put shortly:
as §1

The test system of a further experiment is PC26. Described as above. As to conditions: P. falciparum in erythrocytes, SYBR Green DNA, 72 h; series mostly up to 28.7 µM. An outline of the steps:
as §1

Another experiment has as its system PC49. Described as above. As to conditions: P. falciparum in erythrocytes, SYBR Green DNA, 72 h; series mostly up to 28.7 µM. Put shortly:
as §1

In a further experiment the test system is TAB109. Described as above. The following applies: P. falciparum in erythrocytes, SYBR Green DNA, 72 h; series mostly up to 28.7 µM. An outline of the steps:
as §1

Another experiment relates to TAB165. The experiment is described as above. As to conditions: P. falciparum in erythrocytes, SYBR Green DNA, 72 h; series mostly up to 28.7 µM. An outline of the steps:
as §1

Experiment [3] is described as follows: S16 Schwann cell PMP22 intronic element beta-lactamase assay (AID 624044; calls by dose curve; note: nearly all actives have a fitted effect of over 15% in size). As to conditions: S16 rat Schwann cells, PMP22 element beta-lactamase FRET, 24 h; ratio activity, negative = inhibition: at 38.3 µM (top of the series). Put shortly: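 Beta-lactamase reporter under a PMP22 intronic regulatory element in stable S16 rat Schwann cells; 24 h compound exposure. 460 nm blue signal normalized between DMSO (0%) and potassium clavulanate, with 535 nm FRET tracking viability; curves classed by r2 and response.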

Another experiment concerns CP260. As to the kind of experiment: qHTS profiling for inhibitors of Plasmodium falciparum proliferation (AID 504749). Note: nearly all actives have a fitted effect of over 60% in size. Note: potency is the fitted concentration of half-maximal effect. As to conditions: P. falciparum in erythrocytes, SYBR Green DNA, 72 h; series mostly up to 28.7 µM. Put shortly: as §1

Luciferin 4-monooxygenase (Photinus pyralis), sequence (P08659 whole entry, looked up): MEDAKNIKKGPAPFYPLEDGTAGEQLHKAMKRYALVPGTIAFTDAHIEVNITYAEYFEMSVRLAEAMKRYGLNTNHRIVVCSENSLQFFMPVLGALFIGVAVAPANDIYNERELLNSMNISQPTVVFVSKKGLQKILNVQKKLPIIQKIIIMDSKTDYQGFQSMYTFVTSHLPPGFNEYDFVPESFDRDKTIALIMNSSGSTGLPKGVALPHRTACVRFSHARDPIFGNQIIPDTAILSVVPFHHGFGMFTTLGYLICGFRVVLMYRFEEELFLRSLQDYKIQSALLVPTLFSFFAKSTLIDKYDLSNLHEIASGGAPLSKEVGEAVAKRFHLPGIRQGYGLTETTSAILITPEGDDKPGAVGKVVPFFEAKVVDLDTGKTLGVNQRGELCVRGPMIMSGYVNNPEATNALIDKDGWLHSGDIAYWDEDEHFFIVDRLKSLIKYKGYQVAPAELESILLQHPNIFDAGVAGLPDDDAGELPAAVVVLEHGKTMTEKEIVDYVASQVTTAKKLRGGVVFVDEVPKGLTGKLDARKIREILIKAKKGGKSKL

With `CC1(C)CC1C(=O)N/C(=C/CCCCSCC(N)C(=O)O)C(=O)O` (configuration not stated), the Potency result (in [1]; in experiment [2]; with 7G8; in the experiment with ATS95; with CP215; in the experiment on CP247) was “inactive” in each case. For the same compound, the Potency entry in the experiment on CP266, with CP291, in the experiment with CP297, in the experiment with CP335, in the experiment with DIV17 and in the experiment on GB4 was “inactive” each time. Further, the Potency entry with P93_24, in the experiment with PC15, in the experiment on PC26, in the experiment with PC49, in the experiment on TAB109 and in the experiment with TAB165 was “inactive” each time.

As to `CN[C@H](C)CCC=C(C)C`, the Potency result in experiment [2] and in [3] was “inactive” each time. The Potency in the experiment with 7G8 is 0.0501 µM (active); with ATS95 it was 0.355 µM (active); in the experiment on CP215 it was 0.601 µM (active); with CP247, 0.398 µM (active); in the experiment with CP260, 0.224 µM (active); in the experiment on CP266, 0.536 µM (active). The Potency in the experiment with CP291 is 0.953 µM (active); with CP297, 0.601 µM (active); in the experiment with CP335, 0.239 µM (active); in the experiment with DIV17, 0.19 µM (active); in the experiment on GB4, 0.135 µM (active); in the experiment on P93_24 it was 0.251 µM (active). Further, the Potency with PC15 is 0.355 µM (active); with PC26, 0.19 µM (active); with PC49, 0.282 µM (active); in the experiment with TAB109 it was 0.398 µM (active); in the experiment with TAB165, 0.251 µM (active).

Take `C[C@@H]1CCN(C(=O)[C@H](CCCNC(=N)N)NS(=O)(=O)c2cccc3c2NC[C@H](C)C3)[C@@H](C(=O)O)C1`: the Potency entry (in [1]; in experiment [2]; in experiment [3]; with 7G8; in the experiment on ATS95; in the experiment with CP215) was “inactive” in each case. For the same compound, the Potency result in the experiment with CP247, in the experiment on CP260, in the experiment on CP266, in the experiment with CP291, with CP297 and in the experiment with CP335 was “inactive” throughout. The Potency result in the experiment with DIV17, with GB4, with P93_24, in the experiment on PC15, with PC26 and in the experiment on PC49 was “inactive” throughout. Besides, the Potency entry in the experiment with TAB109 and in the experiment on TAB165 was “inactive” throughout.

On to `C=C[C@@]1(C)C[C@H](OC(=O)CSC(C)(C)CNC(=O)[C@@H](N)C(C)C)[C@@]2(C)C(C)CC[C@@]3(CCC(=O)[C@@H]32)[C@H](C)[C@H]1O` (some centres not stated), for which the Potency entry in experiment [1] and in [3] was “inactive” throughout. For the same compound, the Potency in the experiment on 7G8 was 2.51 µM (active); in the experiment on ATS95, 5.01 µM (active); with CP215 it was 1.69 µM (active); in the experiment with CP247 it was 4.47 µM (active); with CP260, 3.98 µM (active); with CP291, 1.69 µM (active). The Potency with CP297 is 2.39 µM (active); in the experiment with CP335 it was 1.2 µM (active); in the experiment with DIV17 it was 7.57 µM (active); in the experiment with GB4 it was 3.79 µM (active); with P93_24 it was 0.501 µM (active); in the experiment with PC26, 6.01 µM (active). Further, the Potency in the experiment on TAB109 is 0.891 µM (active); in the experiment with TAB165, 4.47 µM (active).

In the case of `CC[C@H](C)[C@H]1O[C@]2(CC[C@@H]1C)C[C@@H]1C[C@@H](C/C=C(\C)[C@H](O[C@@H]3C[C@H](OC)[C@H](O[C@@H]4C[C@H](OC)[C@@H](O)[C@H](C)O4)[C@H](C)O3)[C@@H](C)/C=C/C=C3\CO[C@@H]4[C@H](O)C(C)=C[C@@H](C(=O)O1)[C@]34O)O2`, the Potency was 12.8 µM (active) in experiment [2]; 2 µM (active) with 7G8; 1.12 µM (active) with ATS95; 1.35 µM (active) in the experiment with CP215; 1 µM (active) in the experiment with CP247; 2.24 µM (active) in the experiment with CP260. The Potency with CP291 was 1.51 µM (active); in the experiment on CP297 it was 1.51 µM (active); with CP335, 1.35 µM (active); with DIV17, 2.13 µM (active); with GB4, 1.51 µM (active); with P93_24, 1.26 µM (active). Also, the Potency in the experiment with PC15 is 2.82 µM (active); with PC26, 1.2 µM (active); in the experiment with TAB109 it was 1.26 µM (active); in the experiment with TAB165, 0.794 µM (active).

As to `OCC(CO)NC1C[C@](O)(CO)[C@@H](O)[C@H](O)[C@H]1O` (some centres not stated), the Potency result (in experiment [1]; in [2]; in experiment [3]; in the experiment with 7G8; with ATS95; in the experiment with CP215) was “inactive” in each case. Also, the Potency entry with CP247, with CP260, in the experiment on CP297, with CP335, with DIV17 and in the experiment on GB4 was “inactive” each time. For the same compound, the Potency entry with P93_24, with PC15, in the experiment on PC26, in the experiment with PC49, in the experiment with TAB109 and in the experiment on TAB165 was “inactive” throughout.
